D3 ag = D3 dopamine receptor (human) agonism; P35462; 0.58% of 410,000 active; D3R DiscoveRx beta-arrestin cells, luminescence, 90 min; max activation, %; in the data active = max activation above about 30%; also: 0% is about no effect
Target sequence (P35462 whole entry, looked up): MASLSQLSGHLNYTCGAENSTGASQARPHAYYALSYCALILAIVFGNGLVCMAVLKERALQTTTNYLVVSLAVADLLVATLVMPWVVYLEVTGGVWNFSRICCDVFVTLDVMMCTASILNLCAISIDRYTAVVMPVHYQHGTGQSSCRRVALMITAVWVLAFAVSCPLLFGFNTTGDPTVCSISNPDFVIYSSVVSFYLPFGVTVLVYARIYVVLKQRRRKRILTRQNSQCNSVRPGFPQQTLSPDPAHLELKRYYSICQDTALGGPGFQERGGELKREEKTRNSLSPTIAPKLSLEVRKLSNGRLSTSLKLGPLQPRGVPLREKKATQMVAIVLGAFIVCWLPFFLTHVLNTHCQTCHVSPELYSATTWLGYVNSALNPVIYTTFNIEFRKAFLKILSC
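Cells at 1500/well, incubated overnight, then treated with pinned compounds (dopamine as control) for 90 min at 37 degrees C. DiscoveRx reagent added for 30 - 60 minutes at room temperature; luminescence read.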
D3 antag = D3 dopamine receptor (human) antagonism | P35462 | D3R cells, DiscoveRx beta-arrestin luminescence, antagonist mode; hits give low values | max response, negative = inhibition, % | 2.5% of 360,000 active | AID 652054; in the data active = max response below about -50%; inconclusive = no clear call, values can overlap the other calls; also: % is scaled to controls: 0 for no effect and ±100 for the full control effect
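Cells plated overnight at 1500 cells/well, then exposed to library compounds with dopamine controls for 90 minutes at 37 degrees C. DiscoveRx reagent added for 30–60 minutes at room temperature; luminescence read, quantitative HTS format.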
RGS4 inh = human RGS4 inhibition; P49798; Transcreener GDP fluorescence polarization, RGS4-accelerated GTP hydrolysis; Potency, µM (highest dose often 114 µM), for the others: at the highest dose activity change, negative = inhibition, usual class: inhibitors; 0.039% of 390,000 active; AID 504845; active = well fitted inhibition curve with a large enough effect; inconclusive = small, poorly fitted or top-dose-only effect; inactive = no such curve, though single readings can be large or run the other way; also: potency is read from the fitted curve at half-maximal effect; % is scaled to controls: 0 for no effect and ±100 for the full control effect; nearly all actives have a fitted effect of over 75% in size
Target sequence (P49798 whole entry, looked up): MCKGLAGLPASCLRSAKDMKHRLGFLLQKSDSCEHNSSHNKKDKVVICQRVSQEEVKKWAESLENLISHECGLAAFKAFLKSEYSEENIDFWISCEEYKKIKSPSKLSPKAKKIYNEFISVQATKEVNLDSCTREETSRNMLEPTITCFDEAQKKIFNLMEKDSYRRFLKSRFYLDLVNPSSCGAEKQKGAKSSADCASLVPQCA
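MLSMR compounds (23 nl, pin-transferred) preincubated 10 min at room temperature with a 500nM (2x) first reagent, then RGS4 at 900nM (2x) plus Transcreener GDP mix added; fluorescence polarization (620/688 nm) read before and after 90 min at 30 °C.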
uPA generation = inhibitors of cell surface uPA generation. cell surface uPA generation assay, qHTS. Potency, µM (titrated, usually from 38.3 µM), without a hit: at the highest dose activity change, negative = inhibition, usual class: inhibitors. 0.31% of 330,000 active; active = well fitted inhibition curve with a large enough effect; inconclusive = small, poorly fitted or top-dose-only effect; inactive = no such curve, though single readings can be large or run the other way; tested in mouse RAW 264.7 cells; also: potency is read from the fitted curve at half-maximal effect; % is scaled to controls: 0 for no effect and ±100 for the full control effect; nearly all actives have a fitted effect of over 55% in size
Active calls of the source: *; [ ] = dose if it differs, or a comment. The list is not random: actives were taken first. Their share in the collection is about 3.1%.

For COc1ccc(CCCO[C@@H](Cn2ccnc2)c2ccc(OC)cc2)cc1 the results were RGS4 inh 292.7%[56.9 µM].
Screening CNCCOc1ccccc1-c1ccccc1 returned D3 ag -1.1, D3 antag inconclusive, RGS4 inh -10.4% and uPA generation -1.0%.
For COc1ccc(N2CCN(C(=O)Cn3cnc4nc5c(cc4c3=O)CCCC5)CC2)cc1 the results were D3 ag 2.5 and RGS4 inh -27.4%.
`COCCCNCCOc1ccccc1-c1ccccc1` gave D3 ag -35.7, D3 antag -80.6*, RGS4 inh -6.6% and uPA generation -0.7%.
CSc1ccc(CN(C)CC(=O)Nc2ccc(C)cc2Br)cc1 was read as D3 ag -35.2, D3 antag -55.6*, RGS4 inh -1.6% and uPA generation 0.3%.
`CCOC(=O)COc1ccc(F)cc1C(=O)c1ccn2nc(-c3ccc(Cl)cc3)cc2n1` gave D3 ag 6.3 and RGS4 inh 5.3%.
`COc1cccc(Nc2cc(C)nc3ccccc23)c1` gave D3 ag -2.0, D3 antag -55.7*, RGS4 inh -21.2% and uPA generation -4.6%.
COc1ccc(C(=O)/C=C/c2ccc(O)cc2)c(O)c1CC=C(C)C was read as D3 ag 13.0, D3 antag -67.0*, RGS4 inh 15.3% and uPA generation -21.1%.
COCCCn1c(N)c(-c2nc3ccccc3n2C)c2nc3ccccc3nc21 was read as D3 ag 13.7, D3 antag -87.9* and RGS4 inh 3.4%.
`CC1=NN(c2ccccc2)C(=O)C1N=Nc1ccc(N)cc1` (configuration not stated) gave D3 ag -14.5, D3 antag -59.7*, RGS4 inh 0.9%[11.4 µM] and uPA generation -10.5%.
Screening CCCCCCCCCCCCCCCCCCNc1ccn(C2OC(COP(=O)(O)OCC3OC(n4cc(F)c(=O)[nH]c4=O)CC3O)C(O)C2O)c(=O)n1 (configuration not stated) returned D3 ag -8.9, D3 antag inconclusive, RGS4 inh inconclusive and uPA generation -9.0%.
For CCOc1ccc(OCC(=O)NCCS(=O)(=O)N2CCN(c3ccccc3)CC2)cc1 the results were D3 ag -5.8 and D3 antag -11.0.
CC(C)(C)c1nnc(NC(=O)C2CCN(C(=O)c3ccccc3)CC2)s1 was read as RGS4 inh -21.9%.
Screening Cc1ccccc1NC(=O)c1c(-c2ccccc2)noc1C returned D3 ag 2.0, D3 antag inconclusive, RGS4 inh -1.2% and uPA generation 7.6%.
Cc1cccc(C)c1N1CC(c2nc3ccccc3n2CC(=O)OC(C)C)CC1=O (configuration not stated) was read as D3 ag 4.9 and RGS4 inh -15.8%.
Clc1ccc2[nH]c3c(c2c1)CNCC3 was read as D3 ag -33.7, D3 antag -97.7*, RGS4 inh -2.7% and uPA generation 10.2%.
Cc1ccccc1N1CCN(CCc2nnc3n2CCCC3)CC1 was read as D3 ag 35.1*.
`COc1ccc(NC(=O)NCCCN2CCc3ccccc3C2)cc1` gave D3 ag -12.1, D3 antag -108.4*, RGS4 inh -0.6% and uPA generation 11.2%.
CCC(C(=O)NCc1ccccc1)n1nc(C)c2sc3ccccc3c2c1=O (configuration not stated) was read as D3 ag -10.6 and RGS4 inh -14.4%.
Screening CC1CCN(CCCNC(=O)COc2cc(=O)n(C)c3ccccc23)CC1 returned D3 ag -7.2, D3 antag -74.8*, RGS4 inh -5.4% and uPA generation -7.2%.
O=C1NC(=S)N/C1=C/c1cccc([N+](=O)[O-])c1O was read as D3 ag -7.6, D3 antag -74.8*, RGS4 inh -7.7% and uPA generation 0.3%.
Screening Cc1ccc(OCC(=O)OC2CCCN(C)C2)cc1 (configuration not stated) returned D3 ag 0.6, D3 antag -4.2, RGS4 inh -34.3% and uPA generation -16.0%.
COc1ccc2ccccc2c1CN1CCN(C(=O)c2ccco2)CC1 was read as D3 ag 47.9*, D3 antag -10.1, RGS4 inh -20.3% and uPA generation -0.7%.
For Cc1cc(-n2c(=O)[nH]c(=O)n(C)c2=O)ccc1Oc1ccc(S(=O)(=O)C(F)(F)F)cc1 the results were D3 ag -17.9.
For O=C(COCc1cc(-c2cccs2)on1)N1CCN(c2ccccc2)CC1 the results were D3 ag -12.5 and RGS4 inh 26.3%.
Screening Cc1cccnc1C(NC(=O)C1CCN(CCOc2ccc(F)cc2)CC1)c1ccc(Cl)cc1 (configuration not stated) returned D3 ag -22.0 and D3 antag 0.0.
`CC(C)=CCN1CCN(CCC2=C(C)CCCC2(C)C)CC1CCO` (configuration not stated) gave D3 ag -14.4, D3 antag -90.2*, RGS4 inh 5.3% and uPA generation -1.8%.
`COCCCNCCCCOc1ccccc1-c1ccccc1` gave D3 ag -11.9, D3 antag -77.6*, RGS4 inh 4.8% and uPA generation -4.4%.
Screening OC(CSc1c(Cl)cccc1Cl)CN1CCN(c2ccc(F)cc2)CC1 (configuration not stated) returned D3 ag -39.1, D3 antag -88.6* and RGS4 inh 6.0%.
`Cc1ccc(S(=O)(=O)Nc2cccc3cccnc23)c([N+](=O)[O-])c1` gave D3 ag -11.1, D3 antag -56.3*, RGS4 inh -9.1% and uPA generation -13.3%.
CCc1nnc(N/N=C/c2ccccc2Cl)n1N was read as D3 ag -13.6, D3 antag -63.2*, RGS4 inh -52.9% and uPA generation -25.7%.
For CCCc1ccc(OCC(O)CN2CCN(c3ccccc3)CC2)cc1 (configuration not stated) the results were D3 ag 68.0*, D3 antag inconclusive, RGS4 inh -31.9% and uPA generation 3.2%.
Screening COc1ccc(CCn2c(C)cc(C(=O)CSc3nc(N)cc(=O)[nH]3)c2C)cc1 returned D3 ag 34.9*, D3 antag 58.1, RGS4 inh -8.1% and uPA generation -13.4%.
`C/C=C/c1cnc2c(c1)C(=O)N([C@H](C)CO)C[C@H](C)[C@@H](CN(C)C(=O)CN1CCOCC1)O2` gave D3 ag 7.9 and D3 antag -1.8.
